Screen size: about 69,000 compounds; about 8,600 (12%) showed an effect of 50% or more. The list comes from a sample in which strong results are over-represented; it also holds similar structures and randomly drawn compounds.
Tested on: Plasmodium berghei
Experiment: Screen against P. berghei liver stage (PbLuc), transformed with Luciferase, at 10uM
Type: functional, HepG2
Conditions: tested at 10 uM

| SMILES | INHIBITION |
| --- | --- |
| CC(C)(C)NC(=O)c1ccccc1NC(=O)c1ccncc1 | 30.1% |
| O=C(CCCOc1cccc(F)c1)N1CCCC(n2cncn2)C1 (stereo not given) | -49.5% |
| COc1ncc(C(F)(F)F)c(C(=O)O)c1Cl | 24.2% |
| CC(C)(O)CN1CCN(C(=O)COCc2ccccc2Cl)CC1 | 23.1% |
| CC(C)CC1SCC(=O)Nc2c1cnn2-c1ccc(F)cc1 (stereo not given) | 28.4% |
| COc1ccc(-n2ccc(C(=O)NCCN3CCCCC3C)n2)cc1 (stereo not given) | 44.8% |
| Cn1ccnc1CN1CCCN(C(=O)c2ccc3ccccc3c2)CC1 | 27.8% |
| CCCc1nc(NCc2c(C)nn(CCC)c2C)c2cnn(C)c2n1 | 66.6% |
| CCS(=O)(=O)NC(CCSC)C(=O)Nc1ccccc1C (stereo not given) | 20% |
| CC(C)CC(NC(=O)c1ccco1)c1nc2cccnc2n1C (stereo not given) | 48% |
| COc1ccccc1C(=O)N1C[C@@H]2CCCCN(CC(N)=O)[C@@H]2C1 | 9.05% |
| CCSc1ccc(C(=O)N2CCC3(CC2)[C@H](O)C[C@@H]3O)s1 | 16.7% |
| CN1CCO[C@H]2CN(S(=O)(=O)c3ccc(C#N)cc3)C[C@H]21 | 5.63% |
| Cc1cc(CNc2ccccc2Cl)no1 | -38.9% |
| Cc1n[nH]c(C)c1Sc1ccccc1NC(=O)N1CCCC(C(N)=O)C1 (stereo not given) | -24% |
| Cc1cnn(CC2CCCN2CC(=O)Nc2nccs2)c1 (stereo not given) | -12.1% |
| O=C(Nc1ccccc1OCCc1ccccn1)N1CC[C@@H](O)C1 | -48.1% |
| CN1CCN(S(=O)(=O)c2cccc(C#N)c2)c2ccc(F)cc21 | 62.4% |
| CCc1nc(C2CCCN2Cc2cc(=O)n(C)c(=O)n2C)no1 (stereo not given) | -27.9% |
| Cc1ccc(C)c(CSc2nnc(C(N)C(C)C)o2)c1 (stereo not given) | 21.8% |
| Cc1ccc(C(N)c2cccc(S(C)(=O)=O)c2)c(C)c1 (stereo not given) | -24.2% |
| Cc1c(Cl)cccc1S(=O)(=O)N1C[C@H]2CC[C@@H](C1)N(C)C2=O | 0.546% |
| CC(C)NC(=O)C1CN(C(=O)c2ccccc2)CC12CCOCC2 (stereo not given) | 29.9% |
| Cc1nc(C(=O)N(C)CC(=O)N(C)C)nn1-c1ccccc1C(C)C | -15.5% |
| c1cc2c(cc1CSCc1noc(C3CC3)n1)OCCO2 | 74.3% |
| c1ccc(NCc2ccsc2)c(Cn2cncn2)c1 | 3.41% |
| Cc1cc(C(=O)N2CCN(c3nc4ccccc4s3)CC2)no1 | 36.8% |
| COc1ncc(NCc2ccc(Cl)c(Cl)c2)cc1C(N)=O | 71.8% |

| SMILES | INHIBITION |
| --- | --- |
| CCC(=O)NC1CCN(c2cccc(CC)c2)CC1 | 50.4% |
| CNc1cc(C(=O)N2CCC3(CC2)Nc2ccccc2NC3=O)ccn1 | 57.6% |
| CCn1ncnc1CN1CCC(CNC(=O)c2cccnc2O)C1 (stereo not given) | -11.3% |
| CC(C)c1nc(N2CCC(N3CCSCC3)CC2)c2cnn(C)c2n1 | 21.1% |
| CNc1ncc(CN(C)C(=O)c2cccc(Cn3cccn3)c2)cn1 | 18.5% |
| OCc1cc2ccccc2nc1NCC1CCN(CC(F)(F)F)C1 (stereo not given) | 63.8% |
| Cn1cc(C(=O)N2CCOc3cc(F)ccc32)ccc1=O | 16.1% |
| CCOc1ccc(Cl)c(C(=O)N2CCN(CC(O)CC)CC2)n1 (stereo not given) | 14.1% |
| O=S(=O)(C1CC1)N1CCCn2cnc(COc3cccnc3)c2C1 | -4.26% |
| Cc1c(CNS(=O)(=O)c2cccc(COC(C)C)c2)cnn1C | 57.5% |
| Cn1cc(C(=O)N2CCCC(Cc3cncc4ccccc34)C2)cn1 (stereo not given) | 3.91% |
| O=C(NCCNc1ccc(C(F)(F)F)cn1)c1cc(Cl)ccc1F | 37.3% |
| COc1ccc(-c2n[nH]cc2CN(C)Cc2nccn2C)c(F)c1 | 51.5% |
| O=C(N1CCCC1)N1Cc2nccn2CC(COc2cccnc2)C1 (stereo not given) | -21.1% |
| Cc1cccc2cc(CN3CCCN4CCC[C@H]4C3)c(=O)[nH]c12 | 34.9% |
| Cn1cc(NC(=O)Cc2ccccc2Br)cc1C(N)=O | -3.21% |
| CN1CCOC(CNCC(=O)NCCc2ccc(F)cc2)C1 (stereo not given) | -2.27% |
| CC(C)Oc1ccc(CN2CCC(c3n[nH]c4ncccc34)CC2)cc1 | 70.1% |
| COCc1ccccc1CNc1nnc(C)c(C)c1C#N | 22.9% |
| Cc1nn(C)cc1C1CC(=O)Nc2c1cnn2C(C)C (stereo not given) | 48.4% |
| CCn1c(CN(C)C(=O)c2ccc(N(C)C)nc2)nc2ccccc21 | -17.4% |
| CCc1n[nH]c(C2CN(C(=O)c3cnn(CC)c3)CCO2)n1 (stereo not given) | -8.11% |
| Cc1nnc(NC(=O)CN2CCc3c(nc(C4CC4)n3C)C2)s1 | 14.4% |
| CN1C(=O)C(c2ccccc2)CC12CCN(CCO)CC2 (stereo not given) | -9.26% |
| Cc1ncncc1C(=O)N1CCCC(n2cccn2)C1 (stereo not given) | 2.97% |
| Cc1nnc(NC(=O)NCc2ccc(N3CCC(C)CC3)nc2)s1 | 33.3% |
| CN(C)C[C@H]1OC[C@@H]2CCN(C(=O)c3ccco3)C[C@@H]21 | -4.56% |

Reference: ChEMBL document CHEMBL4513216, “Probing the Open Global Health Chemical Diversity Library for Multistage-Active Starting Points for Next-Generation Antimalarials” (ACS Infect Dis, 2020)
